# Laboratory results published in PMC7862700, “An all-to-all approach to the identification of sequence-specific readers for epigenetic DNA modifications on cytosine”.
# What was measured:
# Experiment in all cases: DAPPL (digital affinity profiling via proximity ligation, sequencing); 10 mM Tris-HCl pH 7.5, 50 mM NaCl, 1 mM DTT, 4% glycerol, room temperature, 30 min; GST-TFs on glutathione beads, 16-mer random dsDNA library, 0.1% formaldehyde crosslink after washing; high values mean tight binding
# FEV = target: T1, FEV (Homo sapiens, UniProt Q99581 1-238); conditions: protein: recombinant; tags: N-terminal GST; dsDNA, one strand shown
# T1 sequence: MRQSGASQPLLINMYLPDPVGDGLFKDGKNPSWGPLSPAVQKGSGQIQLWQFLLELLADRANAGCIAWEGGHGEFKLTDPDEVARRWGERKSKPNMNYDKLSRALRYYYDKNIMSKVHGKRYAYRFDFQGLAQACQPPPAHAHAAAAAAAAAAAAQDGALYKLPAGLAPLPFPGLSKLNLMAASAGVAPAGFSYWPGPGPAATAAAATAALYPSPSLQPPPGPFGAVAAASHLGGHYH
# Outline: (§1)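 Human transcription factors were made in yeast as GST fusions, captured on glutathione beads and barcoded with DNA. With a tag-only sample included, the pool was incubated with 200 nmole of a random double-stranded 16-mer DNA library in Tris/NaCl/DTT/glycerol buffer at room temperature for 30 min, then crosslinked with 0.1% formaldehyde after washing, ligated by proximity, amplified and sequenced. For binding signal, each hexamer's read frequency for a factor is divided by its frequency for the tag-only sample.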
# ETV5 = ETV5 (Homo sapiens, UniProt P41161 1-510); conditions: protein: recombinant; tags: N-terminal GST; dsDNA, one strand shown
# Outline: as §1
# HSF1 = HSF1 (Homo sapiens, UniProt Q00613 1-529); conditions: protein: recombinant; tags: N-terminal GST; chain copies: 3; dsDNA, one strand shown
# Outline: as §1
# SPIC = target: T2, SPIC (Homo sapiens, UniProt Q8N5J4 1-248); conditions: protein: recombinant; tags: N-terminal GST; dsDNA, one strand shown
# T2 sequence: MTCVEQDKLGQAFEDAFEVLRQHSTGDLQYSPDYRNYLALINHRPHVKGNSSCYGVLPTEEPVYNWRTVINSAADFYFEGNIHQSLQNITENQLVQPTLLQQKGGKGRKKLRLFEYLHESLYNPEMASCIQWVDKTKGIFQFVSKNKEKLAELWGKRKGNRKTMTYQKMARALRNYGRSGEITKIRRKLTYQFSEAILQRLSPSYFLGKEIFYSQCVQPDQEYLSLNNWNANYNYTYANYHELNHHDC
# Outline: as §1
# ELF4 = ELF4 (Homo sapiens, UniProt Q99607 1-663); conditions: protein: recombinant; tags: N-terminal GST; dsDNA, one strand shown
# Outline: as §1
# ELK4 = target: T3, ELK4 (Homo sapiens, UniProt P28324-2 1-405); conditions: protein: recombinant; tags: N-terminal GST; dsDNA, one strand shown
# T3 sequence: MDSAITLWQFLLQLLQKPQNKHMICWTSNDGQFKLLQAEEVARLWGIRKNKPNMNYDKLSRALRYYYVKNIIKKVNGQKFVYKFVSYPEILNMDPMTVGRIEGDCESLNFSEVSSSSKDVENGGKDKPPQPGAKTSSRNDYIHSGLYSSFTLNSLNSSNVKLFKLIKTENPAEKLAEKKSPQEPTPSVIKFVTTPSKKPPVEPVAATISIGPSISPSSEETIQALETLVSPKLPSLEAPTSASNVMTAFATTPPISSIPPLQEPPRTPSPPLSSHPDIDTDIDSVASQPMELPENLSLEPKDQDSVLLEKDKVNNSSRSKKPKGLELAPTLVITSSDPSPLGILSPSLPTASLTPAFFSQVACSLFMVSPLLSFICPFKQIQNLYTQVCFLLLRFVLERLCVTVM
# Outline: as §1
# ETV2 = target: T4, ETV2 (Homo sapiens, UniProt O00321 1-342); conditions: protein: recombinant; tags: N-terminal GST; dsDNA, one strand shown
# T4 sequence: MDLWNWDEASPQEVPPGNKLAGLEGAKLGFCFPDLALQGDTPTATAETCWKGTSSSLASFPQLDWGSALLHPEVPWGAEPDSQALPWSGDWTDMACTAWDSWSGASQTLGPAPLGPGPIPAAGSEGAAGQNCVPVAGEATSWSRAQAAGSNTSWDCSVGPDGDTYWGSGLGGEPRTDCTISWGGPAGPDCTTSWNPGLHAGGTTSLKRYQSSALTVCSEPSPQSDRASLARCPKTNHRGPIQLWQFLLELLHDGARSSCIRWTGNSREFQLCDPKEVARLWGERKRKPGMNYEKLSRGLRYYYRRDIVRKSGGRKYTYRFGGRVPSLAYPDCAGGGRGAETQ
# Outline: as §1
# ELF3 = target: T5, ELF3 (Homo sapiens, UniProt P78545 1-371); conditions: protein: recombinant; tags: N-terminal GST; dsDNA, one strand shown
# T5 sequence: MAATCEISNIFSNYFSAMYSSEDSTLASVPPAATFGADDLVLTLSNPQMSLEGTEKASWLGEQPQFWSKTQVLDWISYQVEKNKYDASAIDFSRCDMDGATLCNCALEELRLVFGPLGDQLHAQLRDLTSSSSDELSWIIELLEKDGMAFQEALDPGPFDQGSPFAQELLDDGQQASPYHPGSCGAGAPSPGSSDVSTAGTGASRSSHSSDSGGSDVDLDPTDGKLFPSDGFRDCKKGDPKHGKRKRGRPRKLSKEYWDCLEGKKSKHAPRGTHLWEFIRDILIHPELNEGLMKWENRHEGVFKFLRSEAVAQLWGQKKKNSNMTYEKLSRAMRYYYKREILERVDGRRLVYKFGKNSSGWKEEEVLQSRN
# Outline: as §1
# CRX = CRX (Homo sapiens, UniProt O43186 1-299); conditions: protein: recombinant; tags: N-terminal GST; dsDNA, one strand shown
# Outline: as §1
# ETV1 = ETV1 (Homo sapiens, UniProt P50549 1-477); conditions: protein: recombinant; tags: N-terminal GST; dsDNA, one strand shown
# Outline: as §1
# ERF = target: T6, ERF (Homo sapiens, UniProt P50548 1-548); conditions: protein: recombinant; tags: N-terminal GST; dsDNA, one strand shown
# T6 sequence: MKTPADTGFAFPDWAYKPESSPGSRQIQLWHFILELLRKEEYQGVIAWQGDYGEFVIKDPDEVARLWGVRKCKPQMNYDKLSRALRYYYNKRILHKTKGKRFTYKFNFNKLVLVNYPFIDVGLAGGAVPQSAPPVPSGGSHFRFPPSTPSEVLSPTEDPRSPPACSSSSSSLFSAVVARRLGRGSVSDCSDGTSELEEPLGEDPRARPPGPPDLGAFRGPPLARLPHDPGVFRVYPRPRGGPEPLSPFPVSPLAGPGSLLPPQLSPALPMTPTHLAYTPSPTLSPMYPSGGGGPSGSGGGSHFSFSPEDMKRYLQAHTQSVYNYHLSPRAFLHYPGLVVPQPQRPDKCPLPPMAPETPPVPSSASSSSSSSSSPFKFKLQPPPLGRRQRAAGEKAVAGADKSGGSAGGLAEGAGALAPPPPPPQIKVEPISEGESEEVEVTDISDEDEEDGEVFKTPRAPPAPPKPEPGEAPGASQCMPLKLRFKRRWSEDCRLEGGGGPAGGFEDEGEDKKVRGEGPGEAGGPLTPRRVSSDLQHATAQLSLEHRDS
# Outline: as §1
# ETV3L = target: T7, ETV3L (Homo sapiens, UniProt Q6ZN32 1-361); conditions: protein: recombinant; tags: N-terminal GST; dsDNA, one strand shown
# T7 sequence: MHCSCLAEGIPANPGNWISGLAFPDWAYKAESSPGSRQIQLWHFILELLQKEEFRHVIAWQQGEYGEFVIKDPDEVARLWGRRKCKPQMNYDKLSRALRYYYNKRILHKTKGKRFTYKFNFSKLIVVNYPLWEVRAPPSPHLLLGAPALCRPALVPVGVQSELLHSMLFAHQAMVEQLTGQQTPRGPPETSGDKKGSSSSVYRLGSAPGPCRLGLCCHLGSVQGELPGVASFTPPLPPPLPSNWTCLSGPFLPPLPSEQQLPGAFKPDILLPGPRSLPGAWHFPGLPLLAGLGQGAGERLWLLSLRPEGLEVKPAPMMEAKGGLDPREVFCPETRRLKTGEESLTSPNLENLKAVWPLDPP
# Outline: as §1
# ETS2 = target: T8, ETS2 (Homo sapiens, UniProt P15036 1-469); conditions: protein: recombinant; tags: N-terminal GST; dsDNA, one strand shown
# T8 sequence: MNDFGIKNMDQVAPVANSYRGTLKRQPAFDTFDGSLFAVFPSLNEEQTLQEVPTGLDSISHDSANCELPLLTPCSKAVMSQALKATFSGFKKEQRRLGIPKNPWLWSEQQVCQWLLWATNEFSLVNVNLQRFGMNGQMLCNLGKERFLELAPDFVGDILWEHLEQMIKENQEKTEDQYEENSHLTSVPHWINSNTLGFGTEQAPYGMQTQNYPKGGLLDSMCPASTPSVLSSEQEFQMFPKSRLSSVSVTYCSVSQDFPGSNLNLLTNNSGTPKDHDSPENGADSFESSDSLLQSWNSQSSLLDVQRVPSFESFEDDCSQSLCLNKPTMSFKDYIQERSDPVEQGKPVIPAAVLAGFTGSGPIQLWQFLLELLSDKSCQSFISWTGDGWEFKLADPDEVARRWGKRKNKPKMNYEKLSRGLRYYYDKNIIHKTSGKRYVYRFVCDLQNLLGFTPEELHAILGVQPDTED
# Outline: as §1
# SPDEF = target: T9, SPDEF (Homo sapiens, UniProt O95238 1-335); conditions: protein: recombinant; tags: N-terminal GST; dsDNA, one strand shown
# T9 sequence: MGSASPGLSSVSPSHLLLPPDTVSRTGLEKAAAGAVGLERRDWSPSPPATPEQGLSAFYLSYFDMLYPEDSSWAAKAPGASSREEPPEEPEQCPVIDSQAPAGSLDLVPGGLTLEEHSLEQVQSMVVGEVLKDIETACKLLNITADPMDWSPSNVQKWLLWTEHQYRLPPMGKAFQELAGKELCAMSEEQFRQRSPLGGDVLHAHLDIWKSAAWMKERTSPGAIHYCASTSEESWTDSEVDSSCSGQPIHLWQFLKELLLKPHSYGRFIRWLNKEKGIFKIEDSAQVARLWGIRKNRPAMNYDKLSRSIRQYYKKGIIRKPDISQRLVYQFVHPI
# Outline: as §1
# ETV7 = target: T10, ETV7 (Homo sapiens, UniProt Q9Y603 1-341); conditions: protein: recombinant; tags: N-terminal GST; dsDNA, one strand shown
# T10 sequence: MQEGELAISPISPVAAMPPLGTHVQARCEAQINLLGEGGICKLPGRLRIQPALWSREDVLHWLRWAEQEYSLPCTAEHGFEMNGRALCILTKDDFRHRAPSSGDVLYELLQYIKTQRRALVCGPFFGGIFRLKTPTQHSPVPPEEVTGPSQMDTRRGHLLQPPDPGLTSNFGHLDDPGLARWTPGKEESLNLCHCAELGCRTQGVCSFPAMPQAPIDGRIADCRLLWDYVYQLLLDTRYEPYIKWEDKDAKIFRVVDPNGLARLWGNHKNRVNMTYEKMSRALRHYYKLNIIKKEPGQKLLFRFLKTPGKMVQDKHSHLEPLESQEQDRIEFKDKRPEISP
# Outline: as §1
# ELF5 = target: T11, ELF5 (Homo sapiens, UniProt Q9UKW6-2 1-255); conditions: protein: recombinant; tags: N-terminal GST; dsDNA, one strand shown
# T11 sequence: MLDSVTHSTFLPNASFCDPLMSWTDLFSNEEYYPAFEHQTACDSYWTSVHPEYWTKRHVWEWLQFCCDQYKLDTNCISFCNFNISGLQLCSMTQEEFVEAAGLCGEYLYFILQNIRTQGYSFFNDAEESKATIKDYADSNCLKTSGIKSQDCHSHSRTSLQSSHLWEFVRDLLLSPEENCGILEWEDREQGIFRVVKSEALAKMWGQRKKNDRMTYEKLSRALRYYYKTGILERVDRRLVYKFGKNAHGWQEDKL
# Outline: as §1
# ETV3 = target: T12, ETV3 (Homo sapiens, UniProt P41162-2 1-143); conditions: protein: recombinant; tags: N-terminal GST; dsDNA, one strand shown
# T12 sequence: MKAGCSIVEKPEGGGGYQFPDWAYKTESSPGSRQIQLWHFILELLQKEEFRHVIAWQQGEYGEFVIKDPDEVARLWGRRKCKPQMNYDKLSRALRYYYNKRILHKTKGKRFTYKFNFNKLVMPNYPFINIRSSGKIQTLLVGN
# Outline: as §1
# ETV6 = ETV6 (Homo sapiens, UniProt P41212 1-452); conditions: protein: recombinant; tags: N-terminal GST; dsDNA, one strand shown
# Outline: as §1
# Chain of CRX (O43186 whole entry): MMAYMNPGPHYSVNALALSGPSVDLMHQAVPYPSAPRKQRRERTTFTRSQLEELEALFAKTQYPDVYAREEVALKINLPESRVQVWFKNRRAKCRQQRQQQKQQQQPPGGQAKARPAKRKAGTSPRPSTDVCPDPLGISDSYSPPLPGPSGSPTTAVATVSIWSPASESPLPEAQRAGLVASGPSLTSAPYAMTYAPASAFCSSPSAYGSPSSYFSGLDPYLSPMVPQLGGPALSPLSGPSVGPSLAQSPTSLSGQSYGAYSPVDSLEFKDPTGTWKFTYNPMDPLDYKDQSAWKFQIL
# Chain of ETV1 (P50549 whole entry): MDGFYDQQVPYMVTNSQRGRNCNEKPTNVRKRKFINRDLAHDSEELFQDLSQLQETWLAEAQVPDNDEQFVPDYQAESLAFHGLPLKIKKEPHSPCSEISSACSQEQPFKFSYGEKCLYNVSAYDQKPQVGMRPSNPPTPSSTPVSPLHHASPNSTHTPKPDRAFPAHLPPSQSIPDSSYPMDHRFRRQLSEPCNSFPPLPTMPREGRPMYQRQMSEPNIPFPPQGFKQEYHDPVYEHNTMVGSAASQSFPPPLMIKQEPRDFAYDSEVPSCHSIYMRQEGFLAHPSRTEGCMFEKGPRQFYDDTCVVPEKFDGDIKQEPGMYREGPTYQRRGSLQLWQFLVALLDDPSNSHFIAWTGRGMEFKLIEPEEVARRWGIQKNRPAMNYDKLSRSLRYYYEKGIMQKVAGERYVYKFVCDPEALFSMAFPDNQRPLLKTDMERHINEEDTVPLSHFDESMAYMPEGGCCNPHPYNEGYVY
# Chain of ETV5 (P41161 whole entry): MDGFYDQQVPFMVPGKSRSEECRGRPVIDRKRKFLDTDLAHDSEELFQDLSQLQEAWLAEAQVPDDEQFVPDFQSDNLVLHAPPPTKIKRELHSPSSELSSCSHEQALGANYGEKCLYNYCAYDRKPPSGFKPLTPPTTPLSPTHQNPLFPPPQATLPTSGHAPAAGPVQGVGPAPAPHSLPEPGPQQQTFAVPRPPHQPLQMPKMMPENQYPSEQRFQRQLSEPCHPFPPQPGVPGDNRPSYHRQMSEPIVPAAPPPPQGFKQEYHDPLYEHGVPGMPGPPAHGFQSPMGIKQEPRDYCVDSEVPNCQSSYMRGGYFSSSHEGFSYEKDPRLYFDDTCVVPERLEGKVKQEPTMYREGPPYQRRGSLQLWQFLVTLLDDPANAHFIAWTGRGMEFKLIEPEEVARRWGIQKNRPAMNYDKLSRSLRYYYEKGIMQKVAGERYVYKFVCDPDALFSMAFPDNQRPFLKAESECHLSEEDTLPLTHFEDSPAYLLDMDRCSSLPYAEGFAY
# Chain of ETV6 (P41212 whole entry): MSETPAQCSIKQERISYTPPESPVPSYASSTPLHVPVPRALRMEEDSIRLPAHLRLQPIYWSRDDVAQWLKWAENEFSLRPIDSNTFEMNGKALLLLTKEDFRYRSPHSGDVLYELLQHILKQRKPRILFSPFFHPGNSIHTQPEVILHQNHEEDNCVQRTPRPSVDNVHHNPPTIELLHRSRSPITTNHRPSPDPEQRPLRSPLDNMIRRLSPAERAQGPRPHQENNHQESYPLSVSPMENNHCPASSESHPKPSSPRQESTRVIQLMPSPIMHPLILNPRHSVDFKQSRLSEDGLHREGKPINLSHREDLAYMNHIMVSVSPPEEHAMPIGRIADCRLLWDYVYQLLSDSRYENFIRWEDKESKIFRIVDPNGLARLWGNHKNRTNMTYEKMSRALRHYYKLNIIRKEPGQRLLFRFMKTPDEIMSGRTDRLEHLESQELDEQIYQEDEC
# Chain of HSF1 (Q00613 whole entry): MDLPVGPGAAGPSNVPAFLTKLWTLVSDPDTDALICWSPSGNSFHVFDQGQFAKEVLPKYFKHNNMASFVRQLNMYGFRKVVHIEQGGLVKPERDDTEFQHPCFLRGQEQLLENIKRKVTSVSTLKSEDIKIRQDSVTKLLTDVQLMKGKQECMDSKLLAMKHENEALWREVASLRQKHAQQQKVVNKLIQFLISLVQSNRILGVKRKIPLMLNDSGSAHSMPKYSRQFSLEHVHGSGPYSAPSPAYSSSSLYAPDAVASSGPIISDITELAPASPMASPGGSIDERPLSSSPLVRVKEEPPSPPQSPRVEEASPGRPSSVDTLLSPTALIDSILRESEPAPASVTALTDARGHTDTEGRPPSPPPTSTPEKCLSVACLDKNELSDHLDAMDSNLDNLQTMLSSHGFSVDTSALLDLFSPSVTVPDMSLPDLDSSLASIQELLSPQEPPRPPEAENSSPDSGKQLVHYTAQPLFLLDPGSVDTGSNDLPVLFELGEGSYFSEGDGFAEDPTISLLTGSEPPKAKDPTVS
# Chain of ELF4 (Q99607 whole entry): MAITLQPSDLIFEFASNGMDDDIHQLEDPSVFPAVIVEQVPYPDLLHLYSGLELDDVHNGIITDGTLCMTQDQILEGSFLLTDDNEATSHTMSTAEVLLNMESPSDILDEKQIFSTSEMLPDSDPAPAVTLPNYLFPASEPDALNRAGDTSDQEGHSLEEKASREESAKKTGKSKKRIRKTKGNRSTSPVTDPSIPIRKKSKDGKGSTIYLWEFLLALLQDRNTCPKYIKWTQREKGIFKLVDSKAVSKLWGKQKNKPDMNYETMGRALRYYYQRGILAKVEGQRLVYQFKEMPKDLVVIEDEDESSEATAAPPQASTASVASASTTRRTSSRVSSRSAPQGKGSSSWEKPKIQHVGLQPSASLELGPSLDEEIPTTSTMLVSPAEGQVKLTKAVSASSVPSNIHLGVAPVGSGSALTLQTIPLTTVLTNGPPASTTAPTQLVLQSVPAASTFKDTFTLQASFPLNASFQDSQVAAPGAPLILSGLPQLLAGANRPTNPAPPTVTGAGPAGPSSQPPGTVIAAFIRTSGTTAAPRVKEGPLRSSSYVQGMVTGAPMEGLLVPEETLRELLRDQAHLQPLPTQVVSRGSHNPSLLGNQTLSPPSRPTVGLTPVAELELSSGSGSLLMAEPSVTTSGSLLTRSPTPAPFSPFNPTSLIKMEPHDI
sequence,measurement,setting,value
TCTCGA,binding signal,FEV,"1.23 fold enrichment (6-mer frequency, TF over GST control)"
same,binding signal,ETV5,"1.4 fold enrichment (6-mer frequency, TF over GST control)"
same,binding signal,HSF1,"5.05 fold enrichment (6-mer frequency, TF over GST control)"
same,binding signal,SPIC,"1.35 fold enrichment (6-mer frequency, TF over GST control)"
same,binding signal,ELF4,"1.51 fold enrichment (6-mer frequency, TF over GST control)"
same,binding signal,ELK4,"1.46 fold enrichment (6-mer frequency, TF over GST control)"
same,binding signal,ETV2,"1.27 fold enrichment (6-mer frequency, TF over GST control)"
same,binding signal,ELF3,"1.35 fold enrichment (6-mer frequency, TF over GST control)"
same,binding signal,CRX,"2.28 fold enrichment (6-mer frequency, TF over GST control)"
same,binding signal,ETV1,"1.47 fold enrichment (6-mer frequency, TF over GST control)"
same,binding signal,ERF,"1.35 fold enrichment (6-mer frequency, TF over GST control)"
same,binding signal,ETV3L,"1.35 fold enrichment (6-mer frequency, TF over GST control)"
same,binding signal,ETS2,"1.44 fold enrichment (6-mer frequency, TF over GST control)"
same,binding signal,SPDEF,"1.2 fold enrichment (6-mer frequency, TF over GST control)"
same,binding signal,ETV7,"1.47 fold enrichment (6-mer frequency, TF over GST control)"
same,binding signal,ELF5,"1.27 fold enrichment (6-mer frequency, TF over GST control)"
same,binding signal,ETV3,"1.4 fold enrichment (6-mer frequency, TF over GST control)"
same,binding signal,ETV6,"1.47 fold enrichment (6-mer frequency, TF over GST control)"
